From PubChem BioAssay AID1159580 (chemical genetic matrix, 2015)
Out of some 5,500 compounds screened, about 2,000 (36%) were called active. About 18% were inconclusive and are not listed. No stated cut-off is given here; in the data, active means normalized growth mostly below about 0.91 (no sharp cut-off); inconclusive means no clear call, values can overlap the other calls; inactive means mostly above about 0.92. The list shows a part of the results.

Test: chemical genetic growth profiling, strain panel (AID 1159580);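 further: tested at 20 µM; growth read once vehicle control cultures reached saturation at 30 °C; 1 = growth at the plate median or of vehicle wells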
Conditions: growth OD

Measured: normalized growth

CC(=O)O[C@H]1CC[C@]2(C)C3CC[C@@]4(C)C(CC5O[C@@]6(CCC(C)CO6)[C@@H](C)C54)C3CC[C@H]2C1 (stereo partly drawn)
inactive: S. cerevisiae deletion strains, locus YAL013W, strain DEP1, stronger effect = lower value 0.995 | S. cerevisiae deletion strains, locus YBR021W, strain FUR4, stronger effect = lower value 1 | S. cerevisiae deletion strains, locus YBR229C, strain ROT2, stronger effect = lower value 0.986 | S. cerevisiae deletion strains, locus YCL029C, strain bik1, stronger effect = lower value 0.98 | S. cerevisiae deletion strains, locus YDL035C, strain GPR1, stronger effect = lower value 1.02 | S. cerevisiae deletion strains, locus YDL074C, strain BRE1, stronger effect = lower value 1.01 | S. cerevisiae deletion strains, locus YDL101C, strain DUN1, stronger effect = lower value 0.98 | S. cerevisiae deletion strains, locus YDL134C, strain PPH21, stronger effect = lower value 0.988 | S. cerevisiae deletion strains, locus YDL185W, strain tfp1, stronger effect = lower value 0.972 | S. cerevisiae deletion strains, locus YDL192W, strain arf1, stronger effect = lower value 0.987 | S. cerevisiae deletion strains, locus YDR101C, strain arx1, stronger effect = lower value 0.983 | S. cerevisiae deletion strains, locus YDR150W, strain NUM1, stronger effect = lower value 1 | S. cerevisiae deletion strains, locus YDR162C, strain NBP2, stronger effect = lower value 1.02 | S. cerevisiae deletion strains, locus YDR318W, strain mcm21, stronger effect = lower value 0.975 | S. cerevisiae deletion strains, locus YDR388W, stronger effect = lower value 0.973 | S. cerevisiae deletion strains, locus YDR502C, strain sam2, stronger effect = lower value 0.974 | S. cerevisiae deletion strains, locus YEL061C, strain CIN8, stronger effect = lower value 0.997 | S. cerevisiae deletion strains, locus YER110C, stronger effect = lower value 0.976 | S. cerevisiae deletion strains, locus YER155C, strain BEM2, stronger effect = lower value 0.984 | S. cerevisiae deletion strains, locus YER167W, strain BCK2, stronger effect = lower value 0.995 | S. cerevisiae deletion strains, locus YGL078C, strain dbp3, stronger effect = lower value 0.971 | S. cerevisiae deletion strains, locus YGL086W, strain mad1, stronger effect = lower value 0.988 | S. cerevisiae deletion strains, locus YGL248W, strain PDE1, stronger effect = lower value 0.984 | S. cerevisiae deletion strains, locus YGR135W, strain pre9, stronger effect = lower value 0.948 | S. cerevisiae deletion strains, locus YGR252W, strain gcn5, stronger effect = lower value 0.92 | S. cerevisiae deletion strains, locus YHR030C, strain SLT2, stronger effect = lower value 0.978 | S. cerevisiae deletion strains, locus YHR079C, strain IRE1 (second series), stronger effect = lower value 0.977 | S. cerevisiae deletion strains, locus YHR094C, strain hxt1, stronger effect = lower value 0.969 | S. cerevisiae deletion strains, locus YHR129C, strain ARP1, stronger effect = lower value 0.991 | S. cerevisiae deletion strains, locus YHR200W, strain rpn10, stronger effect = lower value 0.973 | S. cerevisiae deletion strains, locus YIL066C, strain RNR3, stronger effect = lower value 0.993 | S. cerevisiae deletion strains, locus YIL073C, strain SPO22, stronger effect = lower value 0.985 | S. cerevisiae deletion strains, locus YIL125W, strain kgd1, stronger effect = lower value 0.982 | S. cerevisiae deletion strains, locus YIR030C, strain dcg1, stronger effect = lower value 0.975 | S. cerevisiae deletion strains, locus YJL095W, strain BCK1, stronger effect = lower value 0.977 | S. cerevisiae deletion strains, locus YJL134W, strain LCB3, stronger effect = lower value 0.987 | S. cerevisiae deletion strains, locus YJL168C, strain set2, stronger effect = lower value 0.979 | S. cerevisiae deletion strains, locus YJL187C, strain SWE1 (second series), stronger effect = lower value 0.977 | S. cerevisiae deletion strains, locus YJR043C, strain POL32, stronger effect = lower value 1.02 | S. cerevisiae deletion strains, locus YJR075W, strain HOC1, stronger effect = lower value 0.983 | S. cerevisiae deletion strains, locus YKL009W, strain mrt4, stronger effect = lower value 1.04 | S. cerevisiae deletion strains, locus YKL068W, stronger effect = lower value 0.979 | S. cerevisiae deletion strains, locus YKL085W, strain MDH1 (second series), stronger effect = lower value 1.01 | S. cerevisiae deletion strains, locus YKL085W, strain MDH1, stronger effect = lower value 1.01 | S. cerevisiae deletion strains, locus YKL190W, strain CNB1, stronger effect = lower value 0.999 | S. cerevisiae deletion strains, locus YKR001C, strain vps1, stronger effect = lower value 0.971 | S. cerevisiae deletion strains, locus YLR039C, strain RIC1, stronger effect = lower value 1.07 | S. cerevisiae deletion strains, locus YLR058C, strain SHM2, stronger effect = lower value 0.989 | S. cerevisiae deletion strains, locus YLR102C, strain apc9, stronger effect = lower value 0.979 | S. cerevisiae deletion strains, locus YLR268W, strain sec22, stronger effect = lower value 0.987 | S. cerevisiae deletion strains, locus YLR330W, strain CHS5, stronger effect = lower value 0.986 | S. cerevisiae deletion strains, locus YLR371W, strain rom2, stronger effect = lower value 0.991 | S. cerevisiae deletion strains, locus YLR418C, strain cdc73, stronger effect = lower value 0.976 | S. cerevisiae deletion strains, locus YML016C, strain PPZ1, stronger effect = lower value 0.989 | S. cerevisiae deletion strains, locus YML032C, strain rad52, stronger effect = lower value 0.977 | S. cerevisiae deletion strains, locus YML124C, strain tub3, stronger effect = lower value 0.994 | S. cerevisiae deletion strains, locus YMR078C, strain ctf18, stronger effect = lower value 0.969 | S. cerevisiae deletion strains, locus YMR223W, strain ubp8, stronger effect = lower value 0.969 | S. cerevisiae deletion strains, locus YMR263W, strain SAP30, stronger effect = lower value 0.991 | S. cerevisiae deletion strains, locus YMR307W, strain GAS1, stronger effect = lower value 1.09 | S. cerevisiae deletion strains, locus YNL067W, strain RPL9B, stronger effect = lower value 0.983 | S. cerevisiae deletion strains, locus YNL153C, strain GIM3, stronger effect = lower value 0.977 | S. cerevisiae deletion strains, locus YNL233W, strain BNI4, stronger effect = lower value 1.01 | S. cerevisiae deletion strains, locus YNL250W, strain rad50, stronger effect = lower value 0.965 | S. cerevisiae deletion strains, locus YNL271C, strain bni1, stronger effect = lower value 0.982 | S. cerevisiae deletion strains, locus YNL298W, strain CLA4, stronger effect = lower value 0.971 | S. cerevisiae deletion strains, locus YNL307C, strain MCK1, stronger effect = lower value 0.982 | S. cerevisiae deletion strains, locus YNR052C, strain pop2, stronger effect = lower value 0.953 | S. cerevisiae deletion strains, locus YOL006C, strain TOP1, stronger effect = lower value 1.06 | S. cerevisiae deletion strains, locus YOL012C, strain htz1 1.12 | S. cerevisiae deletion strains, locus YOL147C, strain pex11, stronger effect = lower value 0.98 | S. cerevisiae deletion strains, locus YOR061W, strain CKA2, stronger effect = lower value 1 | S. cerevisiae deletion strains, locus YOR069W, strain VPS5, stronger effect = lower value 0.98 | S. cerevisiae deletion strains, locus YOR136W, strain idh2, stronger effect = lower value 0.968 | S. cerevisiae deletion strains, locus YOR144C, strain elg1, stronger effect = lower value 0.972 | S. cerevisiae deletion strains, locus YOR184W, strain ser1, stronger effect = lower value 1.02 | S. cerevisiae deletion strains, locus YOR316C, strain cot1, stronger effect = lower value 0.977 | S. cerevisiae deletion strains, locus YPR119W, strain clb2, stronger effect = lower value 0.968 | S. cerevisiae deletion strains, locus YPR141C, strain kar3, stronger effect = lower value 0.974 | S. cerevisiae deletion strains, locus YPR163C, strain tif3, stronger effect = lower value 0.977 | S. cerevisiae deletion strains, locus YPR167C, strain met16, stronger effect = lower value 0.979 | S. cerevisiae deletion strains, strain wtn01, stronger effect = lower value 1 | S. cerevisiae strains, strain wild type, stronger effect = lower value 1.02
